# Inconclusive results are not listed. The source made the active and inactive calls. Rule for the calls: active = hit-call score of the fitted dose curve at least 0.9, where 1 is the maximum; inconclusive = response in the unintended direction; inactive = score below 0.9.
# Molecular target: human Vitamin D Receptor (VDR), VDR (gene 7421) (UniProt P11473)
# Assay: ATG_VDR_TRANS: Attagene TRANS-FACTORIAL HepG2 Assay for human Vitamin D Receptor (VDR) (AID 2283022)
# Protocol: ATG_TRANS is a cell-based, multiplexed-readout assay that uses HepG2, a human liver cell line, with measurements taken at 24 hours after chemical dosing in a 24-well plate.ATG_VDR_TRANS is one of 30 assay component(s) measured or calculated from the ATG_TRANS assay. It is designed to make measurements of mRNA induction, a form of inducible reporter, as detected with fluorescence intensity signals by Reverse transcription polymerase chain reaction (RT-PCR) and Capillary electrophoresis technology.Data from the assay component ATG_VDR_TRANS was analyzed into 1 assay endpoint. This assay endpoint, ATG_VDR_TRANS, was analyzed in the positive analysis fitting direction relative to DMSO as the negative control and baseline of activity. Using a type of inducible reporter, measures of mRNA for gain-of-signal activity can be used to understand the reporter gene at the transcription factor-level as they relate to the gene VDR. Furthermore, this assay endpoint can be referred to as a primary readout, because this assay has produced multiple assay endpoints where this one serves a reporter gene function. To generalize the intended target to other relatable targets, this assay endpoint is annotated to the nuclear receptor intended target family, where the subfamily is non-steroidal.
# Human liver HepG2 cells are transiently transfected with multiple reporter transcription units (MRTUs) in 6-well plates using FuGene 6 reagent (Roche; 3 ml FuGene/1 mg DNA). The MRTU constructs are regulated by a cis-regulating element (promoter). […] A major difference between the CIS and TRANS system is that in CIS activities of endogenous TFs are measured, whereas the TRANS assay evaluates changes in activities of exogenous, chimeric NR-Gal4 proteins. […] At the end of 24 hour incubation, total RNA was isolated using TriZol reagent (Invitrogen). The isolated RNA is then reverse-transcribed using oligo(dT) primer and Mo-MLV reverse transcriptase (Invitrogen) with DNAse I (Ambion) treatment for 30 min. The one-tenth of the produced cDNA was amplified by PCR using Taq DNA polymerase (Invitrogen) and two reporter sequence-specific primers. The PCR products were fluorescently labeled by primer extension with 6-arboxyfluorescein (6-FAM) 5'-labeled reporter sequence-specific primer (2 min at 95 C, 20 s at 68 C and 10 min at 72 C) and these products were digested with 5U of HpaI (New England Biolabs) for 2h at 37 C. The fragments were purified using Qiaquick PCR columns (Qiagen), analyzed on an ABI 3130xL genetic analyzer (Applied Biosystems) with peak positions identified by using a set of X-rhodamine (ROX)-labeled MapMarker1000 molecular weight standards (BioVentures). The raw capillary electrophoresis data was processed using Attagraph software (Attagene).
# Chain of human Vitamin D Receptor (VDR), VDR (gene 7421) (P11473 whole entry, looked up): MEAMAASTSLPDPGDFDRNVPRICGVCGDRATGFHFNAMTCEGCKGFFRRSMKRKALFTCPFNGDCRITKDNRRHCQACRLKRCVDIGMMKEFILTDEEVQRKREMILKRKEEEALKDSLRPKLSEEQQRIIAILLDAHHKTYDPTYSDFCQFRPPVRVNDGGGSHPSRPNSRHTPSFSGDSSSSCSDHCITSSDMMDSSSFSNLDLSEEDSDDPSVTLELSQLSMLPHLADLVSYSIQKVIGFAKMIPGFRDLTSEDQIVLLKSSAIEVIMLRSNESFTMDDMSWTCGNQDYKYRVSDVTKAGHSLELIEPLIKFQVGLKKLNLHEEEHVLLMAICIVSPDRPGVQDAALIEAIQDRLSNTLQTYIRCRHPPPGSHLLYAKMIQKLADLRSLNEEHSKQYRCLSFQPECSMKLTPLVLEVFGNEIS
row,Compound,outcome
1,CCN(CC)c1cccc(C)c1,inactive
2,O=C(Cl)c1ccc(C(=O)Cl)cc1,inactive
3,COC(C=C(C)CCC=C(C)C)OC,inactive
4,CCCCC(CC)COS(=O)(=O)O (stereo not given),inactive
5,CC(C)c1cc(C(C)C)cc(C(C)C)c1,inactive
6,COc1ccc(-c2coc3cc(O)cc(O)c3c2=O)cc1,inactive
7,Fc1ccc(Br)cc1,inactive
8,C=CC(=O)O[C@H]1C[C@@H]2CC[C@@]1(C)C2(C)C,inactive
9,O=C(O)C1CCC(C(=O)O)CC1 (stereo not given),inactive
10,Oc1ccc(-c2ccccc2)c(Cl)c1,inactive
11,C=C(C)C(=O)OCCCCCCCCCCCC,inactive
12,Clc1cc(Cl)c(Cl)c(Cl)c1Cl,inactive
13,CCCCCC1=CCCC1=O,inactive
14,CCOB(OCC)OCC,inactive
15,Oc1ccc(/C=C/c2cc(O)cc(O)c2)cc1,inactive
16,C=CC(=O)OCC(C)OCC(C)OCC(C)OC(=O)C=C (stereo not given),inactive
17,O=C(O)CCC(=O)O,inactive
18,CCCCCCCCCC[N+](C)(CCCCCCCCCC)CCC[Si](OC)(OC)OC,inactive
19,CCc1cccc(CC)c1,inactive
20,N#Cc1ccc(C(c2ccc(C#N)cc2)n2cncn2)cc1,inactive

row,Compound,outcome
1,CC1(C)CC(O)CC(C)(C)N1[O],inactive
2,CCCCCCCCCCCCc1ccc(O)cc1,inactive
3,CCCCCCCCCCCC(C)=O,inactive
4,CCCCCC[C@@H](O)C/C=C\CCCCCCCC(=O)OCC(O)CO (stereo not given in full),inactive
5,CCCCCCCCCCCC(=O)N(C)CC(=O)O,inactive
6,CCOC(=O)c1ccc(C)cc1,inactive
7,CCCCCCO,inactive
8,CCOC(=O)C1=NOC(c2ccccc2)(c2ccccc2)C1,inactive
9,O=c1c(O)c(-c2ccc(O)cc2O)oc2cc(O)cc(O)c12,inactive
10,C=C(C)C(=O)OCCOC(=O)C(=C)C,inactive
11,CCCCOC(=O)C(C)CC (stereo not given),inactive
12,O=C(O[C@@H]1Cc2c(O)cc(O)cc2O[C@@H]1c1cc(O)c(O)c(O)c1)c1cc(O)c(O)c(O)c1,inactive
13,CC/C=C\CCOC(=O)c1ccccc1O,inactive
14,Nc1ccc(C(=O)OCCCOC(=O)c2ccc(N)cc2)cc1,inactive
15,CC(=O)c1ccc(S(=O)(=O)NC(=O)NC2CCCCC2)cc1,inactive
16,Nc1ccnc(=O)[nH]1,inactive
17,CCCCCCCCCC(C)=O,inactive
18,CC(C)C(=O)OCCOc1ccccc1,inactive
19,CCCCCCCO,inactive
20,CCCCNS(=O)(=O)c1ccccc1,inactive

# From PubChem BioAssay (EPA / NIEHS)
